Test results taken from the supplement of paper PMC13380429.
Values without a mark were called inactive.

The compounds below were run on Vero E6 infected with SARS-CoV-2 (assay: inhibition of SARS-CoV-2 cytopathic effect; higher = more antiviral protection, active = above 15). Details: 833.33 nM; 48 h.

Row | Compound | inhibition of SARS-CoV-2 cytopathic effect
1 | CC(=O)OCC1=C(C(=O)O)N2C(=O)[C@@H](N)[C@H]2SC1 [7-aminocephalosporanic-acid] | -0.34%
2 | O[C@@H](CN1CCC(Cc2ccc(F)cc2)CC1)c1ccc(Cl)cc1 (racemic) [eliprodil] | 2.59%
3 | CCCCOc1ccc(C(=O)Nc2ccc(F)cc2F)cc1 | -1.37%
4 | CC(C)Nc1cccnc1N1CCN(C(=O)c2cc3cc(NS(C)(=O)=O)ccc3[nH]2)CC1 [delavirdine] | 1.65%
5 | COc1ccc2ccc(=O)oc2c1CC=C(C)C [osthol] | 3.87%
6 | CCN(CC)CCNC(=O)c1cc(Br)c(N)cc1OC [bromopride] | -3.5%
7 | O=C(O)c1c(Sc2ccccc2)c2cc(Cl)ccc2n1Cc1ccc(Cl)cc1 | 3.75%
8 | CC[C@@H](C)Nc1cc(C(=O)N[C@H]2C[C@H]3CC[C@@H](C2)N3c2ccc(C(=O)C3CC3)cn2)c(C)cc1C(N)=O | 2.73%
9 | CC1(C)CC(Oc2ccc(-c3ccc(-c4cn[nH]c4)cc3O)nn2)CC(C)(C)N1 | -9.03%
10 | O=C(/C=C\n1cnc(-c2cc(C(F)(F)F)cc(C(F)(F)F)c2)n1)NNc1cnccn1 [selinexor] | -8.61%
11 | CCCCc1ccc(O)cc1O [rucinol] | -0.13%
12 | Nc1ncnc2c1ncn2[C@@H]1O[C@H](CO)C[C@H]1O [cordycepin] | -0.81%
13 | COc1cc(NC(=O)c2ccccn2)ccc1Cl | 2.18%
